This is a sample that favours compounds with a hit; in the whole collection about 8% have one here.
KB-V1 cytotox = kills drug-selected multidrug resistant KB-V1 cells; AID 1347076; KB-V1 MDR cells viability, CellTiter-Glo, 72 h; hit rate 3.4% among 400,000; Potency, µM (doses to about 46.1 µM), most hits filed as cytotoxic; also: nearly all actives have a fitted effect of over 60% in size
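Compound-treated KB-V1 multidrug-resistant cells, 72 h, 37 degrees C; viability by CellTiter-Glo. Fitted qHTS curves give the values.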
HT1080 IDH1KD tx = toxicity to HT-1080 IDH1 knockdown cells (counter line). hit rate 2% among 360,000. Potency, µM (titrated, usually from 46.1 µM), usual class: cytotoxic. HT-1080 IDH1 knockdown viability, ATP luminescence, 48 h
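% activity derives from luminescence (CellTiter-Glo), normalised to DMSO and no-cell wells. HT-1080-IDH1KD cells, 750/well, had 48 h compound exposure at 37 °C.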
HT1080-NT tox = kills 2HG-producing HT-1080-NT fibrosarcoma cells. Potency, µM (doses to about 46.1 µM), hits mostly cytotoxic. AID 686970. hit rate 1.6% among 360,000. HT-1080-NT fibrosarcoma viability, CellTiter-Glo ATP luminescence, 48 h;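 also: NT is the 2HG producing partner of a matched IDH1 knockdown line; nearly all actives have a fitted effect of over 55% in size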
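Viability by CellTiter-Glo luminescence after 48 h compound exposure at 37C of HT-1080-NT cells (750/well, RPMI, 5% FBS). % activity scaled between DMSO wells and medium-only wells, then curve-fitted and categorized by curve class.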
KB-3-1 tox = KB-3-1 parental cell cytotoxicity; Potency, µM (titrated, usually from 46.1 µM), usual class: cytotoxic; KB-3-1 viability, CellTiter-Glo ATP luminescence, 72 h; hit rate 1.4% among 400,000; AID 1347075; also: nearly all actives have a fitted effect of over 60% in size
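Cytotoxicity in the drug-sensitive parental line KB-3-1 was scored as loss of CellTiter-Glo luminescence following 72 h incubation with compound. Values come from curve fitting of normalized concentration-response data.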
SW480 rerep = DNA re-replication induction in SW480 cells; AID 624297; hit rate 1.8% among 340,000; SW480 DNA re-replication, Hoechst DNA content imaging, 48 h; Potency, µM (titrated, usually from 46.1 µM), usual class: activators; also: nearly all actives have a fitted effect of over 55% in size
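Image-based DNA-content assay: after two days of treatment, nuclei were labelled with the DNA dye Hoechst and imaged, and hits were compounds raising the count of nuclei showing high fluorescence intensity.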
MCF10A rerep = DNA re-replication induction in MCF 10a cells; Potency, µM (doses to about 46.1 µM), most hits filed as activators; AID 624296; MCF 10A DNA re-replication, Hoechst nuclear intensity, 48 h; hit rate 2.9% among 350,000; also: nearly all actives have a fitted effect of over 50% in size
Of the large screens only hits and unclear results are named; the others gave an inactive call. Calls follow the shape of the dose curve; as a rule, active = well fitted curve in the direction sought with a large enough effect; inconclusive = small, poorly fitted or top-dose-only effect, or another doubt; inactive = no such curve, though single readings can be large; an effect the other way counts as inactive or inconclusive.

O=C(CSc1ncnc2sccc12)Nc1ccc(S(=O)(=O)N2CCOCC2)cc1	none
O=C(CN1C(=O)CC(c2ccco2)Sc2ccccc21)Nc1ccc(C(F)(F)F)cc1 (stereo not drawn)	KB-V1 cytotox inconclusive (no result: HT1080 IDH1KD tx, HT1080-NT tox, SW480 rerep, MCF10A rerep)
Cc1ccccc1Nc1nc(N)nc(COC(=O)c2cccc(S(=O)(=O)N(C)C)c2)n1	KB-V1 cytotox 18µM, MCF10A rerep inconclusive
CNC(=S)N(C)/N=C1/C(=O)N(Cc2c(Cl)cccc2Cl)c2ccccc21	KB-V1 cytotox inconclusive, SW480 rerep inconclusive, MCF10A rerep 18µM
NS(=O)(=O)c1ccc(NC(=O)COC(=O)CSCc2ccc(F)cc2)cc1	none
CCc1cc2c(=O)[nH]c(-c3ccccn3)nc2s1	KB-V1 cytotox inconclusive, HT1080 IDH1KD tx inconclusive, KB-3-1 tox 12µM, SW480 rerep 6.5µM, MCF10A rerep 12µM
CCCCCCCCSc1nnc(CSc2nc3nc(C)cc(C)n3n2)o1	KB-V1 cytotox 2.6µM, KB-3-1 tox inconclusive, MCF10A rerep inconclusive
O=C(c1ccc(-c2ccccc2Cl)o1)N1CCC1	KB-V1 cytotox inconclusive, SW480 rerep inconclusive
COc1cccc(CN(C)CC(=O)NC(=O)NCc2ccccc2)c1	KB-V1 cytotox 21µM
CCn1cc(CN2CCCC(C(=O)c3ccc(-c4ccccc4)cc3)C2)cn1 (stereo not drawn)	HT1080 IDH1KD tx 23µM, HT1080-NT tox inconclusive, KB-3-1 tox inconclusive, SW480 rerep inconclusive, MCF10A rerep inconclusive
CC(=O)C1(O)Cc2c(O)c3c(c(O)c2C(OC2CC(N)C(O)C(C)O2)C1)C(=O)c1c(O)cccc1C3=O (stereo not drawn)	KB-V1 cytotox inconclusive, KB-3-1 tox 0.58µM, SW480 rerep inconclusive (no result: HT1080 IDH1KD tx, HT1080-NT tox)
N#Cc1nc(-c2ccc(F)cc2)oc1NCCN1CCOCC1	KB-V1 cytotox inconclusive
O=C(NNc1cccc(Cl)c1)c1cccnc1Oc1ccccc1	HT1080 IDH1KD tx 6.51µM, HT1080-NT tox inconclusive, MCF10A rerep inconclusive
Cc1sc2ncnc(SCC(=O)Nc3cccc(S(N)(=O)=O)c3)c2c1C	HT1080 IDH1KD tx inconclusive
O=C(CSc1ncc2c(n1)-c1ccccc1N(Cc1ccc(Cl)cc1)S2(=O)=O)c1ccccc1	none (no result: HT1080 IDH1KD tx, HT1080-NT tox, SW480 rerep, MCF10A rerep)
Cc1ccc(C(=O)OCC(=O)NCc2ccc3c(c2)OCO3)cc1S(=O)(=O)N1CCOCC1	none
CC1CCCN(c2nc3ccccc3nc2C(C#N)S(=O)(=O)c2cccs2)C1 (stereo not drawn)	KB-V1 cytotox inconclusive, HT1080 IDH1KD tx inconclusive, MCF10A rerep inconclusive
O=C(O)c1ccc(N=Nc2c(O)ccc3ncccc23)cc1	KB-V1 cytotox inconclusive, HT1080 IDH1KD tx 23.1µM, HT1080-NT tox inconclusive, KB-3-1 tox inconclusive, SW480 rerep 14.6µM
Cc1cccc(N2CCN(C(c3ccccc3)c3nnnn3C(C)(C)C)CC2)c1C (stereo not drawn)	KB-V1 cytotox 9.2µM, KB-3-1 tox inconclusive, SW480 rerep inconclusive
CCN(CC(=O)NCc1ccc(F)cc1)C(=O)COc1ccc2ccccc2c1	KB-V1 cytotox 14.6µM
O=C(Nc1ccc(NC(=O)c2cccs2)cc1)c1ccc2c(c1)OCO2	HT1080 IDH1KD tx 11.6µM, HT1080-NT tox inconclusive
COC(=O)c1cc(Sc2cccc(Cl)c2Cl)ccn1	HT1080 IDH1KD tx inconclusive, MCF10A rerep inconclusive
Cc1nc2ccccc2c(=O)n1NC(=O)COc1ccccc1	MCF10A rerep inconclusive
COc1ccccc1OCCN1CSC(=S)N(C)C1	KB-V1 cytotox inconclusive, HT1080 IDH1KD tx 7.3µM, HT1080-NT tox 9.2µM, KB-3-1 tox 5.2µM, SW480 rerep 2.6µM, MCF10A rerep 7.3µM
O=C(/C=C/c1cn(-c2ccccc2)nc1-c1ccccc1)Nc1ccc(C(=O)O)cc1	HT1080 IDH1KD tx 23µM, HT1080-NT tox inconclusive, SW480 rerep inconclusive, MCF10A rerep inconclusive
CN(Cc1ccccc1)C(=O)c1[nH]cnc1C(=O)Nc1ccc(Br)cc1F	KB-V1 cytotox inconclusive, KB-3-1 tox 16µM (no result: SW480 rerep, MCF10A rerep)
Cc1cc(NC(=O)Cn2cnc3sccc3c2=O)no1	none
O=C(CCCSc1nc(-c2ccco2)cc(C(F)(F)F)n1)Nc1ccc2c(c1)OCO2	none
CN(C)S(=O)(=O)c1cccc(NC(=S)Nc2cc(Cl)cc(Cl)c2)c1	KB-V1 cytotox 18.4µM, KB-3-1 tox inconclusive
CCCCN1C(=O)C(=O)N(CC(=O)Nc2ccccc2C(C)=O)C1=O	none
COc1ccc(C2=Nc3ccccc3N(C(=O)c3cc(Cl)cc(Cl)c3)C2C(=O)NCc2ccccc2)cc1 (stereo not drawn)	KB-V1 cytotox inconclusive (no result: SW480 rerep, MCF10A rerep)
NC(=O)C1CCN(c2nc(C3CC3)nc3c2nnn3Cc2ccccc2)CC1	HT1080-NT tox inconclusive
S=C(NCc1cccs1)Nc1cc(Cl)cc(Cl)c1	KB-V1 cytotox inconclusive, HT1080 IDH1KD tx inconclusive, HT1080-NT tox inconclusive, KB-3-1 tox inconclusive, SW480 rerep inconclusive, MCF10A rerep 23µM
COc1ccccc1N(Cc1ccccc1)S(=O)(=O)c1cccc(C(=O)Nc2cc(C)ccn2)c1	HT1080 IDH1KD tx inconclusive, KB-3-1 tox 16µM
CCOc1ccccc1NC(=O)c1cccc(S(=O)(=O)N(Cc2ccccc2)c2ccccc2OC)c1	KB-V1 cytotox 8.2µM, MCF10A rerep inconclusive
CCNC(=O)CSc1nnc(-c2ccccc2)n1-c1ccc(OCC)cc1	KB-V1 cytotox 18.4µM
NNC(=O)c1cc2cc3ccccc3nc2s1	HT1080 IDH1KD tx inconclusive, HT1080-NT tox inconclusive, MCF10A rerep 12µM
CCn1c(O)c(/C=C2\C=NN=C2c2ccc(C)cc2)sc1=S	MCF10A rerep inconclusive
O=C(O)/C=C/c1cn(-c2ccccc2)nc1-c1ccc(-c2ccc([N+](=O)[O-])cc2)o1	SW480 rerep inconclusive, MCF10A rerep 3.26µM
Cc1ccc(C#N)c(SCc2cc3c(cc2Cl)OCO3)n1	none
C=CCNC(=O)c1ccc([N+](=O)[O-])c(Cl)c1	none
CN(C)CCCn1cnc2c(c1=N)C(c1ccccc1)c1ccc3ccccc3c1O2 (stereo not drawn)	HT1080 IDH1KD tx inconclusive, HT1080-NT tox inconclusive, MCF10A rerep 18.4µM
CCn1nc(NC(=O)c2ccccn2)c2cc3cc(C)ccc3nc21	SW480 rerep inconclusive
O=C/C(=C\Nc1ccc(Cl)cn1)c1nc2cc(Cl)ccc2o1	KB-3-1 tox inconclusive, MCF10A rerep 16.4µM
CC(=O)Nc1cccc(-c2ccnc3c2CC(C(=O)NCCN(C)C)O3)c1 (stereo not drawn)	none (no result: SW480 rerep, MCF10A rerep)
